# Test results: the supplement of paper PMC6992640
# Columns and labels:
# HCI01 = cells of a triple-negative basal-like breast cancer xenograft; test: cell viability of combination (% of vehicle); higher = less cytotoxic; settings: 1 µM; 72 h; partner dose: 10 nM
# Method: (§1)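 PDX cells were treated for 72 h with each drug at 1 µM plus carfilzomib (10 nM; 100 nM for WHIM2). Luciferase viability is expressed as percent of vehicle.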
# UCD52 = cells of a triple-negative basal-like breast cancer xenograft; test: as above; settings: 1 µM; 72 h; partner dose: 10 nM
# Method: as §1
Compound,cell viability of combination (HCI01),cell viability of combination (UCD52)
CO[C@@]12[C@H](COC(N)=O)C3=C(C(=O)C(C)=C(N)C3=O)N1C[C@@H]1N[C@@H]12 [Mitomycin C] + CC(C)C[C@H](NC(=O)[C@H](CCc1ccccc1)NC(=O)CN1CCOCC1)C(=O)N[C@@H](Cc1ccccc1)C(=O)N[C@@H](CC(C)C)C(=O)[C@@]1(C)CO1 [Carfilzomib],51.1,64
Cl.Nc1ccn(C2OC(CO)C(O)C2O)c(=O)n1 (stereo unspecified) [Cytarabine hydrochloride] + CC(C)C[C@H](NC(=O)[C@H](CCc1ccccc1)NC(=O)CN1CCOCC1)C(=O)N[C@@H](Cc1ccccc1)C(=O)N[C@@H](CC(C)C)C(=O)[C@@]1(C)CO1 [Carfilzomib],65.5,77.1
COCCn1c2c([n+](Cc3cnccn3)c1C)C(=O)c1ccccc1C2=O.[Br-] + CC(C)C[C@H](NC(=O)[C@H](CCc1ccccc1)NC(=O)CN1CCOCC1)C(=O)N[C@@H](Cc1ccccc1)C(=O)N[C@@H](CC(C)C)C(=O)[C@@]1(C)CO1 [Carfilzomib],25.5,17.4
O=C(c1ccc(F)c(F)c1Nc1ccc(I)cc1F)N1CC(O)(C2CCCCN2)C1 (stereo unspecified) [Cobimetinib] + CC(C)C[C@H](NC(=O)[C@H](CCc1ccccc1)NC(=O)CN1CCOCC1)C(=O)N[C@@H](Cc1ccccc1)C(=O)N[C@@H](CC(C)C)C(=O)[C@@]1(C)CO1 [Carfilzomib],65.6,44.7
CN1CCN(CCCN2c3ccccc3Sc3ccc(C(F)(F)F)cc32)CC1.Cl.Cl [Trifluoperazine 2HCl] + CC(C)C[C@H](NC(=O)[C@H](CCc1ccccc1)NC(=O)CN1CCOCC1)C(=O)N[C@@H](Cc1ccccc1)C(=O)N[C@@H](CC(C)C)C(=O)[C@@]1(C)CO1 [Carfilzomib],76.2,59.5
CN1CCC(COc2cnc(-c3cccc(Cn4nc(-c5cccc(C#N)c5)ccc4=O)c3)nc2)CC1 + CC(C)C[C@H](NC(=O)[C@H](CCc1ccccc1)NC(=O)CN1CCOCC1)C(=O)N[C@@H](Cc1ccccc1)C(=O)N[C@@H](CC(C)C)C(=O)[C@@]1(C)CO1 [Carfilzomib],80.4,57
COc1cc2ncnc(Nc3ccc(F)c(Cl)c3)c2cc1NC(=O)C=CCN1CCCCC1 + CC(C)C[C@H](NC(=O)[C@H](CCc1ccccc1)NC(=O)CN1CCOCC1)C(=O)N[C@@H](Cc1ccccc1)C(=O)N[C@@H](CC(C)C)C(=O)[C@@]1(C)CO1 [Carfilzomib],68.1,34.1
Clc1ccc(C(Cn2ccnc2)OCc2ccc(Sc3ccccc3)cc2)c(Cl)c1.O=[N+]([O-])O (stereo unspecified) [Fenticonazole Nitrate] + CC(C)C[C@H](NC(=O)[C@H](CCc1ccccc1)NC(=O)CN1CCOCC1)C(=O)N[C@@H](Cc1ccccc1)C(=O)N[C@@H](CC(C)C)C(=O)[C@@]1(C)CO1 [Carfilzomib],83.9,65.2
CO[C@H]1C[C@@H]2CC[C@@H](C)[C@@](O)(O2)C(=O)C(=O)N2CCCC[C@H]2C(=O)O[C@H]([C@H](C)C[C@@H]2CC[C@@H](O)[C@H](OC)C2)CC(=O)[C@H](C)/C=C(\C)[C@@H](O)[C@@H](OC)C(=O)[C@H](C)C[C@H](C)/C=C/C=C/C=C/1C [Rapamycin (Sirolimus)] + CC(C)C[C@H](NC(=O)[C@H](CCc1ccccc1)NC(=O)CN1CCOCC1)C(=O)N[C@@H](Cc1ccccc1)C(=O)N[C@@H](CC(C)C)C(=O)[C@@]1(C)CO1 [Carfilzomib],68.3,49.1
Cc1c(C(=O)NN2CCCCC2)nn(-c2ccc(Cl)cc2Cl)c1-c1ccc(Cl)cc1 [Rimonabant] + CC(C)C[C@H](NC(=O)[C@H](CCc1ccccc1)NC(=O)CN1CCOCC1)C(=O)N[C@@H](Cc1ccccc1)C(=O)N[C@@H](CC(C)C)C(=O)[C@@]1(C)CO1 [Carfilzomib],78.4,63
[O-]n1ccccc1=S.[O-]n1ccccc1=S.[Zn+2] [Zinc Pyrithione] + CC(C)C[C@H](NC(=O)[C@H](CCc1ccccc1)NC(=O)CN1CCOCC1)C(=O)N[C@@H](Cc1ccccc1)C(=O)N[C@@H](CC(C)C)C(=O)[C@@]1(C)CO1 [Carfilzomib],68.3,42.8
CC[C@@]1(O)C(=O)OCc2c1cc1n(c2=O)Cc2cc3c(CN(C)C)c(O)ccc3nc2-1.Cl [Topotecan HCl] + CC(C)C[C@H](NC(=O)[C@H](CCc1ccccc1)NC(=O)CN1CCOCC1)C(=O)N[C@@H](Cc1ccccc1)C(=O)N[C@@H](CC(C)C)C(=O)[C@@]1(C)CO1 [Carfilzomib],55.9,54.7
CC(C)C[C@H](NC(=O)[C@H](Cc1ccccc1)NC(=O)c1cnccn1)B(O)O [Bortezomib] + CC(C)C[C@H](NC(=O)[C@H](CCc1ccccc1)NC(=O)CN1CCOCC1)C(=O)N[C@@H](Cc1ccccc1)C(=O)N[C@@H](CC(C)C)C(=O)[C@@]1(C)CO1 [Carfilzomib],28.8,15.5
CCOc1cc2ncc(C#N)c(Nc3ccc(F)c(Cl)c3)c2cc1NC(=O)C=CCN(C)C [Pelitinib (EKB-569)] + CC(C)C[C@H](NC(=O)[C@H](CCc1ccccc1)NC(=O)CN1CCOCC1)C(=O)N[C@@H](Cc1ccccc1)C(=O)N[C@@H](CC(C)C)C(=O)[C@@]1(C)CO1 [Carfilzomib],140,40.8
Cc1c(-c2ccc(O)cc2)n(Cc2ccc(OCCN3CCCCCC3)cc2)c2ccc(O)cc12.Cl [Bazedoxifene HCl] + CC(C)C[C@H](NC(=O)[C@H](CCc1ccccc1)NC(=O)CN1CCOCC1)C(=O)N[C@@H](Cc1ccccc1)C(=O)N[C@@H](CC(C)C)C(=O)[C@@]1(C)CO1 [Carfilzomib],107,64.4
CCN(CC)CCNC(=O)c1c(C)[nH]c(C=C2C(=O)Nc3ccc(F)cc32)c1C.O=C(O)CC(O)C(=O)O [Sunitinib malate] + CC(C)C[C@H](NC(=O)[C@H](CCc1ccccc1)NC(=O)CN1CCOCC1)C(=O)N[C@@H](Cc1ccccc1)C(=O)N[C@@H](CC(C)C)C(=O)[C@@]1(C)CO1 [Carfilzomib],67.2,61.5
CC(=O)C1(O)Cc2c(O)c3c(c(O)c2C(OC2CC(N)C(O)C(C)O2)C1)C(=O)c1ccccc1C3=O.Cl (stereo unspecified) [Idarubicin HCl] + CC(C)C[C@H](NC(=O)[C@H](CCc1ccccc1)NC(=O)CN1CCOCC1)C(=O)N[C@@H](Cc1ccccc1)C(=O)N[C@@H](CC(C)C)C(=O)[C@@]1(C)CO1 [Carfilzomib],187,21.1
CNC(=O)c1cc(Oc2ccc(NC(=O)Nc3ccc(Cl)c(C(F)(F)F)c3)cc2)ccn1.Cc1ccc(S(=O)(=O)O)cc1 [Sorafenib Tosylate] + CC(C)C[C@H](NC(=O)[C@H](CCc1ccccc1)NC(=O)CN1CCOCC1)C(=O)N[C@@H](Cc1ccccc1)C(=O)N[C@@H](CC(C)C)C(=O)[C@@]1(C)CO1 [Carfilzomib],70.3,52.6
O=C1C=CC=CC1=C1NC(=C2C=CC=CC2=O)N(c2ccc(C(=O)O)cc2)N1 [Deferasirox] + CC(C)C[C@H](NC(=O)[C@H](CCc1ccccc1)NC(=O)CN1CCOCC1)C(=O)N[C@@H](Cc1ccccc1)C(=O)N[C@@H](CC(C)C)C(=O)[C@@]1(C)CO1 [Carfilzomib],67.8,61.2
COc1ccc2c(O[C@H]3CC4C(=O)N(C)CCCC/C=C\[C@H]5C[C@@]5(C(=O)NS(=O)(=O)C5CC5)NC(=O)[C@@H]4C3)cc(-c3nc(C(C)C)cs3)nc2c1C (stereo partly specified) [Simeprevir] + CC(C)C[C@H](NC(=O)[C@H](CCc1ccccc1)NC(=O)CN1CCOCC1)C(=O)N[C@@H](Cc1ccccc1)C(=O)N[C@@H](CC(C)C)C(=O)[C@@]1(C)CO1 [Carfilzomib],82.7,62.5
CC(O)C(=O)O.CC(O)C(=O)O.CN1CCN(c2ccc3c(c2)NC(=C2C(=O)N=c4cccc(F)c4=C2N)N3)CC1 [Dovitinib Dilactic acid] + CC(C)C[C@H](NC(=O)[C@H](CCc1ccccc1)NC(=O)CN1CCOCC1)C(=O)N[C@@H](Cc1ccccc1)C(=O)N[C@@H](CC(C)C)C(=O)[C@@]1(C)CO1 [Carfilzomib],71.2,88.8
CN(C(=O)CN(CCO)CC(=O)N(C)C(C)(C)Cc1ccccc1)C(C)(C)Cc1ccccc1 [Oxethazaine] + CC(C)C[C@H](NC(=O)[C@H](CCc1ccccc1)NC(=O)CN1CCOCC1)C(=O)N[C@@H](Cc1ccccc1)C(=O)N[C@@H](CC(C)C)C(=O)[C@@]1(C)CO1 [Carfilzomib],70.7,66.5
CCOC(=O)C1=C(COCCN)NC(C)=C(C(=O)OC)C1c1ccccc1Cl.O=S(=O)(O)c1ccccc1 (stereo unspecified) [Amlodipine Besylate] + CC(C)C[C@H](NC(=O)[C@H](CCc1ccccc1)NC(=O)CN1CCOCC1)C(=O)N[C@@H](Cc1ccccc1)C(=O)N[C@@H](CC(C)C)C(=O)[C@@]1(C)CO1 [Carfilzomib],97.1,64.8
